Measurements from PubChem BioAssay AID1159580 (chemical genetic matrix, 2015).
The whole screen tested about 5,500 compounds, of which about 2,000 (36%) were called active. Not shown: some 18% with an inconclusive outcome. Rule as the data show it: active = normalized growth mostly below about 0.91 (no sharp cut-off); inconclusive = no clear call, values can overlap the other calls; inactive = mostly above about 0.92. This is one part of the list.

Assay: chemical genetic growth profiling, strain panel (AID 1159580);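 also: tested at 20 µM; growth read once vehicle control cultures reached saturation at 30 °C; 1 = growth at the plate median or of vehicle wells; lower values mean less growth of the strain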
Settings: S. cerevisiae deletion strains, growth OD
[1] = locus YDL101C, strain DUN1, active compounds read low
[2] = locus YHR030C, strain SLT2, active compounds read low
[3] = locus YMR307W, strain GAS1, active compounds read low

Measured: normalized growth

CSc1cc(-c2ccncc2)nc(-c2cccs2)c1
inactive: locus YAR019C, strain CDC15, active compounds read low 0.953 | locus YBL105C, strain PKC1, active compounds read low 0.964 | locus YBR135W, strain CKS1, active compounds read low 0.957 | locus YBR136W, strain MEC1, active compounds read low 0.961 | locus YBR160W, strain CDC28, active compounds read low 0.952 | locus YDL017W, strain CDC7, active compounds read low 0.959 | locus YDL028C, strain MPS1, active compounds read low 0.965 | [1] 0.971 | locus YDL108W, strain KIN28, active compounds read low 0.96 | locus YDL132W, strain cdc53, active compounds read low 0.961 | locus YDL214C, strain PRR2, active compounds read low 0.965 | locus YDR052C, strain DBF4, active compounds read low 0.965 | locus YDR054C, strain cdc34, active compounds read low 0.957 | locus YDR226W, strain ADK1, active compounds read low 0.951 | locus YDR477W, strain SNF1, active compounds read low 0.941 | locus YER123W, strain YCK3, active compounds read low 0.928 | locus YER133W, strain GLC7, active compounds read low 0.927 | locus YFL009W, strain cdc4, active compounds read low 0.975 | locus YFL029C, strain CAK1, active compounds read low 0.952 | locus YFR003C, strain YPI1, active compounds read low 0.96 | locus YFR019W, strain FAB1, active compounds read low 0.965 | locus YFR028C, strain CDC14, active compounds read low 0.952 | locus YGR040W, strain KSS1, active compounds read low 0.928 | locus YGR052W, strain FMP48, active compounds read low 1.05 | locus YGR092W, strain DBF2, active compounds read low 0.89 | [2] 1.03 | locus YHR079C, strain IRE1, active compounds read low 0.953 | locus YHR082C, strain KSP1, active compounds read low 1.02 | locus YHR205W, strain SCH9, active compounds read low 0.997 | locus YIL147C, strain SLN1, active compounds read low 0.962 | locus YJL095W, strain BCK1, active compounds read low 0.982 | locus YJL128C, strain PBS2, active compounds read low 0.963 | locus YJL157C, strain FAR1, active compounds read low 0.938 | locus YJR016C, strain ILV3, active compounds read low 0.985 | locus YJR066W, strain TOR1 (second series), active compounds read low 0.95 | locus YJR066W, strain TOR1, active compounds read low 0.993 | locus YKL048C, strain ELM1, active compounds read low 0.966 | locus YKL067W, strain YNK1, active compounds read low 0.951 | locus YKL101W, strain HSL1, active compounds read low 0.961 | locus YKL193C, strain SDS22, active compounds read low 0.958 | locus YKL203C, strain TOR2, active compounds read low 1 | locus YLR113W, strain HOG1, active compounds read low 0.92 | locus YLR133W, strain CKI1, active compounds read low 0.962 | locus YLR403W, strain SFP1, active compounds read low 1.01 | locus YML070W, strain DAK1, active compounds read low 0.929 | locus YMR001C, strain CDC5, active compounds read low 0.964 | locus YMR205C, strain PFK2 (second series), active compounds read low 0.963 | locus YMR277W, strain FCP1, active compounds read low 0.961 | locus YNL006W, strain LST8, active compounds read low 0.969 | locus YNL020C, strain ARK1, active compounds read low 0.954 | locus YNL161W, strain CBK1, active compounds read low 0.952 | locus YNL183C, strain NPR1, active compounds read low 0.97 | locus YNL207W, strain RIO2, active compounds read low 0.945 | locus YNL222W, strain SSU72, active compounds read low 0.951 | locus YNL307C, strain MCK1 (second series), active compounds read low 0.952 | locus YOL078W, strain AVO1, active compounds read low 0.96 | locus YOL136C, strain PFK27, active compounds read low 0.956 | locus YOR061W, strain CKA2, active compounds read low 0.963 | locus YOR119C, strain RIO1, active compounds read low 0.984 | locus YOR231W, strain MKK1, active compounds read low 0.921 | locus YOR329C, strain SCD5, active compounds read low 0.966 | locus YPL031C, strain PHO85, active compounds read low 0.927 | locus YPL153C, strain RAD53, active compounds read low 0.925 | locus YPL204W, strain HRR25, active compounds read low 0.951 | locus YPL209C, strain IPL1, active compounds read low 0.954 | locus YPL256C, strain CLN2, active compounds read low 0.939 | locus YPR025C, strain CCL1, active compounds read low 0.963 | locus YPR106W, strain ISR1, active compounds read low 0.959 | locus YPR111W, strain DBF20, active compounds read low 0.947 | strain NNK1, active compounds read low 0.965 | strain TSCII, active compounds read low 0.951

CSc1c(C#N)c(-c2cccs2)nn1C
active: locus YGR078C, strain PAC10, active compounds read low 0.913 | [2] 0.505 | locus YHR087W, strain rtc3, active compounds read low 0.898 | locus YJR075W, strain HOC1, active compounds read low 0.89 | locus YLR058C, strain SHM2 (second series), active compounds read low 0.92 | locus YNL298W, strain CLA4 (second series), active compounds read low 0.804 | locus YNL322C, strain KRE1, active compounds read low 0.931 | locus YNR030W, strain Alg12, active compounds read low 0.859 | locus YPR135W, strain CTF4, active compounds read low 0.509
inactive: locus YAL013W, strain DEP1, active compounds read low 0.934 | locus YBR229C, strain ROT2, active compounds read low 0.935 | [1] 0.934 | locus YDR150W, strain NUM1, active compounds read low 0.86 | locus YEL061C, strain CIN8, active compounds read low 0.924 | locus YJL187C, strain SWE1, active compounds read low 1.02 | locus YJR043C, strain POL32, active compounds read low 0.978 | locus YLR039C, strain RIC1, active compounds read low 0.87 | locus YLR085C, strain ARP6, active compounds read low 0.784 | locus YLR262C, strain YPT6, active compounds read low 0.879 | locus YML094W, strain GIM5, active compounds read low 0.911 | locus YMR219W, strain ESC1, active compounds read low 0.945 | locus YMR263W, strain SAP30, active compounds read low 0.949 | [3] 0.983 | locus YNL153C, strain GIM3, active compounds read low 0.959 | locus YPL055C, strain LGE1, active compounds read low 0.917 | locus YPL241C, strain CIN2, active compounds read low 0.886

NCC(CP(=O)(O)O)c1ccc(Cl)cc1 (stereo not drawn)
inactive: locus YAL040C, strain CLN3, active compounds read low 1.04 | locus YCL061C, strain MRC1 (second series), active compounds read low 0.978 | locus YDR363W, strain ESC2, active compounds read low 0.99 | locus YER002W, strain NOP16, active compounds read low 0.991 | locus YGR229C, strain SMI1, active compounds read low 0.963 | [3] 0.995 | locus YNL128W, strain TEP1, active compounds read low 0.987 | locus YNL175C, strain NOP13, active compounds read low 0.986 | locus YNL197C, strain WHI3, active compounds read low 0.998 | locus YNL224C, strain SQS1, active compounds read low 1 | locus YOR083W, strain WHI5 (second series), active compounds read low 0.98
